HepG2 tox – qHTS for Inhibitors of TGF-b: Cytotox Counterscreen. AID 588856, 2011. Potency, µM (titrated, usually from 46.1 µM), for the others: at the highest dose activity change, negative = cytotoxicity, most hits filed as cytotoxic. HepG2 CAGA-GFP viability, ATP luminescence, 18 h. hit rate 0.76% among 410,000; note: potency is the fitted concentration of half-maximal effect
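HepG2 CAGA-GFP cells (1000/well, DMEM with 1% FBS) received compound, then TGF-beta at 500 pg/mL final, and were incubated 18 hours at 37 degrees C. Viability was read by CellTiter-Glo luminescence. Media-only wells were set as complete cell-killing and DMSO as no toxicity.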
IL1B secr inh – qHTS for Inhibitors of Inflammasome Signaling: IL-1-beta AlphaLISA Primary Screen. THP-1 LPS/ATP IL-1B secretion, AlphaLISA, 16 h; stronger effect = lower value. activity change, % at 57.5 µM. hit rate 4.7% among 360,000; in the data active = activity change below about -50%; inconclusive = mostly about -30% to -49%; note: % is set by controls: 0 for no effect and ±100 for the full control effect
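THP-1 cells pretreated 1 hr with compounds (up to 57.5 uM final), then stimulated with LPS (250 ng/mL final) plus ATP (1.25 mM final); secreted IL-1B measured by AlphaLISA after 16 hr, decreased signal indicating inhibition.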
TGFb SMAD3 inh – qHTS for Inhibitors of TGF-b; HepG2 CAGA-GFP TGF-b/SMAD3 reporter, GFP fluorescence, 18 h; TGF-beta stimulated, 500 pg/mL final; Potency, µM (titrated, usually from 46.1 µM), for inactives: at the top dose activity, negative = inhibition, hits mostly inhibitors; hit rate 1.2% among 410,000; AID 588855, 2011; note: potency is the fitted concentration of half-maximal effect; % is set by controls: 0 for no effect and ±100 for the full control effect; nearly all actives have a fitted effect of over 65% in size
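Inhibition of TGF-beta-driven CAGA-GFP reporter expression in HEPG2 cells is measured by cellular GFP fluorescence after 18 h stimulation with 500 pg/mL recombinant TGF-beta in 1% FBS medium at 37 degrees C.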
HT1080NT lethal – qHTS for induction of synthetic lethality in tumor cells producing 2HG: qHTS for the HT-1080-NT fibrosarcoma cell line; HT-1080-NT fibrosarcoma viability, CellTiter-Glo ATP luminescence, 48 h; Potency, µM (top dose mostly 46.1 µM), without a hit: at the top dose activity, negative = less viability, most hits filed as cytotoxic; hit rate 1.6% among 360,000; AID 686970, 2013;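 note: NT is the 2HG producing partner of a matched IDH1 knockdown line; potency is the fitted concentration of half-maximal effect; 0% = DMSO-treated cells and -100% = media-only wells without cells; nearly all actives have a fitted effect of over 55% in size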
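Compounds were tested in concentration-response format on HT-1080-NT cells for 48 hours at 37 degrees C. Cell viability came from CellTiter-Glo luminescence; curves were classified by r2, response magnitude and activity.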
Giardia killer – Small Molecules that selectively kill Giardia lamblia: qHTS; hit rate 0.15% among 340,000; AID 540267, 2011; Giardia lamblia trophozoite viability; activity change, % at 7.66 µM, hits read low; in the data active = activity change below about -80%; inconclusive = between about -30% and that limit;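 note: parasites exposed to compound for two days anaerobically before the ATP read; % is set by controls: 0 for no effect and ±100 for the full control effect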
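Luminescence from cellular ATP indicates surviving trophozoites (100 cells/well) following 48 hrs anaerobic compound treatment at 37 deg C; signal develops 15-30 min at room temperature.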
HT1080 IDH1KD tx – qHTS for induction of synthetic lethality in tumor cells producing 2HG: qHTS for the HT-1080-IDH1KD cell line. HT-1080 IDH1 knockdown viability, ATP luminescence, 48 h. Potency, µM (highest dose often 46.1 µM), inactives show at the highest dose activity, negative = toxicity, actives largely listed as cytotoxic. hit rate 2% among 360,000. AID 686971, 2013;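 note: potency is the fitted concentration of half-maximal effect; 0% = DMSO wells and -100% = cell-free medium wells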
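Viability of IDH1-knockdown HT-1080 fibrosarcoma cells was assessed by CellTiter-Glo after 48 h at 37 °C with titrated compound; concentration-effect curves were classified by fit quality and response size.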
An asterisk follows results filed as active; ? = inconclusive; / = not tested or not shown; [ ] = another dose, or the depositor's remark. Hits are enriched below; roughly 6.5% of the tested compounds scored in any of these assays. Unless noted, calls come from the whole dose curve; as a rule, active = well fitted curve in the direction sought with a large enough effect; inconclusive = small, poorly fitted or top-dose-only effect, or another doubt; inactive = no such curve, though single readings can be large; an effect the other way counts as inactive or inconclusive.

SMILES	HepG2 tox	IL1B secr inh	TGFb SMAD3 inh	HT1080NT lethal	Giardia killer	HT1080 IDH1KD tx
Cc1ccc(C)c(N2CCN(c3ncnc4onc(C)c34)CC2)c1	-22%	/	?	/	/	/
CC(C)OCCCNC(=O)c1c(N)n(Cc2cccs2)c2nc3ccccc3nc12	22µM*	-63*	18µM*	18µM*	-6	?
Cc1ccc2c(C)c3ccc4ccccc4c3c[n+]2c1	-9%	-66*	?	-29%	23	23µM*
C[C@@H]1O[C@@H](O[C@H]2C[C@@H](O)[C@]3(CO)[C@@H]4C(CC[C@]3(O)C2)[C@@]2(O)CC[C@H](C3COC(=O)C3)[C@@]2(C)C[C@H]4O)[C@H](O)[C@H](O)[C@H]1O (some centres undefined)	-55%	-65*	?	5.2µM*	-2	1.3µM*
COc1ccc(Cn2c(N)c(C(=O)NCc3ccco3)c3nc4ccccc4nc32)cc1OC	-51%	?	16µM*	?	-7	?
CC(C)(C)c1o[nH]c(=O)c1CC(N)C(=O)O (centres undefined)	2%	-7	12%	20%	4	8%
O=C(COC(=O)Cc1ccccc1)Nc1ccc(SC(F)F)cc1	-2%	14	8%	-8%	-11	-1%
C=CCC1([C@@H](C)CCC)C(=O)NC(=O)NC1=O	-2%	-2	-6%	-10%	-10	5%
Cc1ccccc1N1C(=O)NC(=O)/C(=C\c2cnn(-c3ccccc3)c2)C1=O	-68%	-96*	?	?	-7	?
COc1cccc(C(=O)N2CCC3(CC2)OCCO3)c1	-2%	-1	-1%	2%	-6	-9%
C=C1C(=O)O[C@@H]2C[C@@H](C)[C@@H]3C4OC4C(=O)[C@@]3(C)[C@@H](O)[C@H]12 (some centres undefined)	-88%	-113*	2.8µM*	15µM*	-4	9.2µM*
Nc1ncnc2c1ncn2[C@@H]1O[C@H](COP(=O)(O)CP(=O)(O)O)[C@@H](O)[C@H]1O	-32%	-1	2%	?	2	-20%
NC(Cc1ccc(Cl)cc1)c1csc(Nc2ncccn2)n1 (centres undefined)	-43%	?	?	18µM*	/	5.8µM*
O=S(=O)(c1ccc(Nc2ccc(-c3ccc4c(c3)OCCO4)nn2)cc1)N1CCCC1	-15%	0	-12%	16µM*	-21	?
CC(Cc1ccccc1)NCc1ccccc1O (centres undefined)	2%	0	20%	5%	2	-4%
CCCCNCc1cc(Cl)c(OCCC)c(OCC)c1	-34%	-64*	-7%	?	-1	?
C[C@@H]1O[C@@H](O[C@@H]2C=C3CC[C@@H]4[C@@H](CC[C@]5(C)[C@H](c6ccc(=O)oc6)CC[C@@]45O)[C@@]3(C)CC2)[C@H](O)[C@H](O)[C@H]1O	-61%	/	0.32µM*	/	/	/
CN(Cc1cccc(-c2ccncc2)c1)C(=O)Oc1ccccc1Cc1ccccc1	/	0	/	18µM*	/	13µM*
O=C1NC(=O)N(Cc2ccco2)C(=O)/C1=C/C=C/c1ccco1	-25%	-100*	7.1µM*	23µM*	-9	21µM*
CCCc1c(C)nc(-c2ccc(C)cc2)nc1OC(=O)N(C)C	-27%	-11	-2%	11%	-6	6%
O=C1NC(=O)C(=Cc2ccc(-c3ccc(F)cc3O)o2)C(=O)N1	-34%	-77*	?	?	8	?
CN1CC(C(=O)c2cccc(C(F)(F)F)c2)C(c2ccc(Cl)cc2)C1 (centres undefined)	-46%	-83*	-7%	-14%	8	-23%
CC1(O)CCC2C3CCC4=CC(=O)CCC4=C3C=CC21C (centres undefined)	-15%	20	19%	-3%	2	?
C[C@H]1CCC[C@@H](O)CCC/C=C/c2cc(O)cc(O)c2C(=O)O1	-57%	?	?	?	3	8.9µM*
CCOc1cc(CNCCc2c[nH]c3ccccc23)cc(Cl)c1OC	-94%	-103*	16µM*	18µM*	3	21µM*
SMILES	HepG2 tox	IL1B secr inh	TGFb SMAD3 inh	HT1080NT lethal	Giardia killer	HT1080 IDH1KD tx
COc1ccc(-[n+]2c(-c3ccccc3)cc(-c3ccc(C)cc3)cc2-c2ccccc2)cc1	-33%	-94*	7.1µM*	4.6µM*	-12	2.6µM*
COc1ccc(Oc2cc(NC(=O)c3nn(C)cc3[N+](=O)[O-])cc([N+](=O)[O-])c2)cc1	18µM*	-96*	10µM*	18µM*	-27	5.2µM*
CC1OC(O[C@H]2C[C@@H](O)[C@]3(CO)[C@H]4[C@H](O)C[C@]5(C)[C@@H](C6=CC(=O)OC6)CC[C@]5(O)[C@@H]4CC[C@]3(O)C2)C(O)C(O)C1O (some centres undefined)	-51%	/	0.56µM*	/	/	/
O=[N+]([O-])c1cccc(NP(=O)(N2CC2)N2CC2)c1	11%	-3	8%	-1%	-24	-2%
Cc1cc(N2CCNCC2)nc2ccccc12	-17%	-63*	-1%	?	11	-1%
CCCCOP(=O)(c1ccc(N(C)C)cc1)C(O)c1ccc(C(C)C)cc1 (centres undefined)	-41%	-8	?	2%	-18	-1%
COc1ccc(-n2c(SCCN(C)C)nc3ccccc3c2=O)cc1	-2%	-9	1%	0%	31	4%
O=C(c1cccc(C(F)(F)F)c1)C1CCCN(Cc2ncc[nH]2)C1 (centres undefined)	-11%	43	-20%	-4%	18	0%
Nc1ccc(CC(N)c2csc(Nc3ncccn3)n2)cc1 (centres undefined)	-4%	-15	-5%	-14%	/	-30%
CN(C)c1ccc(C=C2C(=O)NC(=S)NC2=O)cc1	-24%	-102*	-6%	-24%	8	?
Cc1cccc(N2C(=O)NC(=O)/C(=C\C=C\c3ccco3)C2=O)c1	-38%	-96*	8.9µM*	?	1	?
CN1C(=O)/C(=C/C=C/c2ccco2)C(=O)NC1=S	-11%	0	?	5%	-10	4%
C=C1C(=O)O[C@H]2[C@H]1[C@H](OC(=O)CC(=O)O[C@@H]1C[C@@H](C)[C@@H]3C=CC(=O)[C@@]3(C)[C@H]3OC(=O)C(=C)[C@H]13)C[C@@H](C)[C@H]1C=CC(=O)[C@]12C	-65%	-105*	?	?	8	?
CC(C)c1ccc2nc3sc(C(=O)N4CCc5ccccc5C4)c(N)c3cc2c1	-17%	-12	45%	?	-1	?

Screening results as filed in PubChem BioAssay.
